Screening data (PubChem BioAssay)
VP16 counter: VP16 counterscreen qHTS for inhibitors of ROR gamma transcriptional activity; Drosophila S2 Gal4-VP16 UAS-luciferase, luminescence, 20 h; Potency, µM (titrated, usually from 53.6 µM), inactives show at the top dose activity, negative = inhibition, most hits filed as inhibitors; 310,000 compounds, 3.5% hits; AID 2546, 2010;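 further: Gal4-VP16 expression switched on by copper sulfate through the metallothionein promoter; nearly all actives have a fitted effect of over 50% in size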
TDP1 inh: qHTS Assay for Inhibitors of Tyrosyl-DNA Phosphodiesterase (TDP1); recombinant TDP1, AlphaScreen DNA substrate cleavage; Tyrosyl-DNA phosphodiesterase 1 (Homo sapiens), Q9NUW8; 350,000 compounds, 0.28% hits; Potency, µM (titrated, usually from 130 µM), without a hit: at the top dose activity change, negative = inhibition, usual class: inhibitors; further: nearly all actives have a fitted effect of over 40% in size
Target sequence (Q9NUW8 whole entry, looked up): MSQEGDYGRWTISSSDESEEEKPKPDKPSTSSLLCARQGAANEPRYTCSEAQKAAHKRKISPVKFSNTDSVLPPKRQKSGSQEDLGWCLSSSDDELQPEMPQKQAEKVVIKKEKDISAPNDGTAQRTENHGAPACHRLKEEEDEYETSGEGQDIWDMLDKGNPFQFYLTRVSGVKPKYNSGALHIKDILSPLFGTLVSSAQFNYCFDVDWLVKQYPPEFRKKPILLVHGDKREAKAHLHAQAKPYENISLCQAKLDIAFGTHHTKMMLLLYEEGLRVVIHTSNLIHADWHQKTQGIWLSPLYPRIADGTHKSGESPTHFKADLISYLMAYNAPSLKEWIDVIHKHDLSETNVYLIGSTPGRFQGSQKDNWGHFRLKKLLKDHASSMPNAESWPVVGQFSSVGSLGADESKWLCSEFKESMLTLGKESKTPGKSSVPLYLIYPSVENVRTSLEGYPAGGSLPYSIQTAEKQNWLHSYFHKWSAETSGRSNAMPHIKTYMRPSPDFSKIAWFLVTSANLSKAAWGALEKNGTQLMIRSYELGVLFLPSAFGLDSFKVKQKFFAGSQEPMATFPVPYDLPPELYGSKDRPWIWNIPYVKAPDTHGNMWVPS
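Steps: enzyme plus compound, 15 min RT; add biotin/phosphotyrosine-FITC oligonucleotide (15 nM final), react 5 min; add donor/acceptor beads (10 ug/ml final), 10 min; read AlphaScreen. Tdp1 at 1 nM final.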
DT40 TDP1 CPT: qHTS for Inhibitors of human tyrosyl-DNA phosphodiesterase 1 (TDP1): qHTS in cells in presence of CPT | chicken DT40 Tdp1-/-;hTDP1 cells + 20 nM CPT, ATP luminescence, 48 h | AID 686979, 2013 | 420,000 compounds, 12% hits | Potency, µM (series often up to 46.2 µM), inactives show at the top dose activity change, negative = growth inhibition, hits mostly inhibitors; further: nearly all actives have a fitted effect of over 55% in size
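Chicken DT40 Tdp1-/- cells stably complemented with human TDP1 were seeded at 400 cells/well in medium containing 20 nM camptothecin, exposed to pin-transferred compounds, and grown at 37 °C for at least 48 hr. Viability was read as ATP luminescence.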
DT40 TDP1 no CPT: qHTS for Inhibitors of human tyrosyl-DNA phosphodiesterase 1 (TDP1): qHTS in cells in absence of CPT; DT40 Tdp1-/- hTDP1 cells, no CPT, ATP luminescence, 48 h; 420,000 compounds, 15% hits; Potency, µM (highest dose often 46.2 µM), inactives show at the highest dose activity change, negative = growth inhibition, most hits filed as inhibitors; further: nearly all actives have a fitted effect of over 55% in size
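Chicken DT40 Tdp1-/- cells complemented with human TDP1, screened without camptothecin (DMSO vehicle only), 400 cells/well. Compounds pin-transferred, cells incubated at 37 °C for at least 48 hr. Growth read as ATP-dependent luminescence (CellTiter-Glo, 30 min at RT).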
RORg inh: qHTS for inhibitors of ROR gamma transcriptional activity. AID 2551, 2010. Potency, µM (doses to about 53.6 µM), inactives show top-dose activity change, negative = inhibition, actives largely listed as inhibitors. 310,000 compounds, 5.4% hits. Drosophila S2 Gal4-RORgamma UAS-luciferase reporter, 20 h; further: nearly all actives have a fitted effect of over 60% in size
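ROR gamma transcriptional activity was tracked as Gal4-UAS luciferase output in stably transfected Drosophila Schneider cells, with compound added 1 hr before 700 uM copper sulfate induction and a 20 hr ambient-temperature incubation.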
Starred values were filed as active, the others as inactive; ? = inconclusive; · = no result given; [ ] = dose if it differs, or a comment. A selection: hits, their analogues and other compounds. The true share with any hit is near 19%. The call rests on the fitted dose curve; in most records, active means well fitted curve in the direction sought with a large enough effect; inconclusive means small, poorly fitted or top-dose-only effect, or another doubt; inactive means no such curve, though single readings can be large; an effect the other way counts as inactive or inconclusive. On the % scale 0 is the no-effect control and ±100 the full control effect; potency means the concentration at half of the fitted maximal effect.

SMILES	VP16 counter	TDP1 inh	DT40 TDP1 CPT	DT40 TDP1 no CPT	RORg inh
CCC1CCCCN1CCCNC(=O)CN1C(=O)COc2ccc(S(=O)(=O)N3CCOCC3)cc21 (stereo not given)	-7%	1%	2%	14%	-6%
Cc1cc(C(F)(F)F)nc(SCC(=O)Nc2cc(C)on2)n1	1%	4%	-2%	-29%	-14%
CN(C)C(=O)C1C2NC(=S)N(c3cccc(Cl)c3)C1(C)Oc1ccc(Cl)cc12 (stereo not given)	?	5%	-17%	-24%	10µM*
N#CCCN(Cc1ccccc1)C(=O)c1cccs1	2%	-2%	13%	-7%	10%
O=C(COC(=O)c1cc(=O)[nH]c2ccccc12)NC(=O)c1ccccc1	·	5%[0.505 µM]	-2%	0%	·
CN1C(=O)[C@H]2[C@@H](c3ccc(C(F)(F)F)cc3)N[C@]3(CCCN(Cc4ccc(Cl)cc4)C3=O)[C@H]2C1=O	·	·	1%	16µM*	·
O=C(CCN1C(=O)/C(=C/c2ccc(F)cc2)SC1=S)NCCc1cnc[nH]1	1%	11%	-26%	-9%	-8%
O=C(COc1ccccc1)N(Cc1ccccc1)c1nc(-c2ccccc2)cs1	-6%	6%	-27%	?	-34%
CC(=O)c1cccc(NC(=O)C2(C)Cc3c(-c4ccccc4)ccnc3O2)c1 (stereo not given)	·	·	23µM*	23µM*	·
COc1ccc(N2CC(C(=O)NCCc3ccc(Cl)cc3)CC2=O)cc1 (stereo not given)	7%	7%	-12%	-21%	-3%
Cc1ccc(S(=O)(=O)CCC(=O)OCC(=O)NC(N)=O)cc1	-2%	-5%	?	-11%	2%
CCOc1ccc(C2Nc3c(C)cccc3-c3cc(C)nn32)cc1 (stereo not given)	·	0%	21µM*	?	·
Nn1c(Cc2cccc3ccccc23)nnc1SCCOc1ccc(Br)cc1	?	-11%	?	?	?
COC(=O)C1=C(C)n2cnnc2NC1c1ccc(Cl)cc1 (stereo not given)	-1%	2%	9%	3%	41%
CN(C(=O)c1ccc2ccccc2c1)c1ccccn1	28%	·	0%	?	23%
CCSc1ccccc1C(=O)n1nnc2ccccc21	?	-5%	13µM*	?	?
C=CCN1C(=O)c2ccc(C(=O)N3CCN(S(=O)(=O)c4cccc([N+](=O)[O-])c4)CC3)cc2C1=O	·	2%	-7%	8%	·
O=C(NNC(=O)c1ccccc1-c1ccccc1C(=O)O)c1ccccc1	-1%	-3%	2%	11%	-5%
Cc1ccc(NC(=O)c2cncc(Br)c2)cc1S(=O)(=O)N(C)C	12%	-1%	?	15µM*	45%
CC(C)Oc1ccc(C(=O)CCN2CCOCC2)cc1	·	·	3.3µM*	3.7µM*	·
CCCC(=O)Nc1sc2c(c1C#N)CC(C)(C)NC2(C)C	-15%	0%	-10%	0%	?
COc1ccccc1C1CN(Cc2cccc(O)c2)Cc2ccccc2O1 (stereo not given)	·	·	-3%[9.04 µM]	16µM*	·
N#Cc1ccc(C(C(=O)NC2CCCCC2)n2c(=O)c(-c3cc4ccccc4[nH]3)nc3ccccc32)cc1 (stereo not given)	·	·	15µM*	15µM*	·
Cc1ccc(CCNC(=O)C2CCCN(S(=O)(=O)c3cccs3)C2)cc1 (stereo not given)	-3%	0%	?	-24%	23%
CCOC(=O)C1CCCN(C(=O)c2cc(Nc3ccc(OC)cc3)nc3ccccc23)C1 (stereo not given)	1%	6%	21µM*	15µM*	?
SMILES	VP16 counter	TDP1 inh	DT40 TDP1 CPT	DT40 TDP1 no CPT	RORg inh
CC(=O)N1CCCc2cc(S(=O)(=O)N(Cc3ccccc3)C(C)C)ccc21	·	5%	15µM*	16µM*	·
COCc1nc2ccccc2n1Cc1c(F)cccc1Cl	-28%	2%	18µM*	13µM*	?
CCOC(=O)C(Cc1ccc(NC(=O)/C(=C\c2ccccc2)NC(=O)c2ccccc2)cc1)N1C(=O)c2ccccc2C1=O (stereo not given)	-4%	-1%	10µM*	8.2µM*	11%[10 µM]
O=C(COc1ccc(Br)cc1)NCc1cn2ccccc2n1	21%	·	-23%	-5%	8%
COc1ccccc1OCCN1CSC(=S)N(C)C1	?	4%	1.2µM*	1.8µM*	?
O=C(CSc1ncn[nH]1)N1N=C2/C(=C/c3ccco3)CCCC2C1c1ccco1 (stereo not given)	0%	2%	?	?	0%
Cc1[nH]c2ccccc2c1C(=O)CN1C(=O)NC2(CC(C)CC(C)(C)C2)C1=O (stereo not given)	?	8%	15µM*	?	?
COc1ccc(CNC(=O)C2CC(c3ccccc3[N+](=O)[O-])=NO2)cc1 (stereo not given)	?	0%	-22%	-20%	42%
COC(=O)c1ccccc1NC(=O)C1CCCN(c2nnc(-n3cccc3)s2)C1 (stereo not given)	1%	8%	16µM*	21µM*	-21%
CCCN1C/C(=C/c2cccc([N+](=O)[O-])c2)C(=O)/C(=C/c2cccc([N+](=O)[O-])c2)C1	0%	2%	1µM*	0.65µM*	29%
O=C(CN1C(=O)S/C(=C\c2ccccc2F)C1=O)NC1C=CS(=O)(=O)C1 (stereo not given)	-4%	1%	15µM*	?	-19%
CC(C)Nc1ncnc2c1cnn2Cc1ccc(Cl)cc1	-27%	·	-28%	?	?
COc1cc(CNn2nnnc2N)ccc1OCC(=O)NC(C)(C)C	6%	1%	-14%	4%	4%
CCC1COCCS(=O)(=O)N1Cc1ccc(Cl)cc1 (stereo not given)	2%	·	?	?	-18%
O=C(O)c1cccc(Oc2ncnc3sc4c(c23)CCCC4)c1	-17%	0%	5%	-2%	?
Cc1ccc(-c2nc(C3CCCN(S(=O)(=O)c4ccc(C(C)(C)C)cc4)C3)no2)cc1 (stereo not given)	6%	-1%	?	?	-33%
C=CCn1c(-c2cccs2)nc2ccccc21	-2%	2%	-23%	21µM*	-14%
